Measurements: PubChem BioAssay (NCI)
Values joined by “and” are separate entries in the source; they are usually repeats but may differ in a detail not shown here. Equal values may be shown once. About 83,000 compounds went through this panel and 20% of them were active in at least one assay; those are over-represented in the sample as a whole.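 Cells were grown in 96-well plates and exposed to the test compound at a single concentration for 48 hours; results are reported as percent growth, with values below 10 considered active.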 Unmarked numbers belong to inactive results.

What follows are compounds tested on M14 melanoma (assay: NCI-60 one-dose screen, 48 h (100 = growth as untreated, 0 = no growth, -100 = all killed)). Conditions: 10 µM.
Protocol: Growth inhibition of the M14 human tumor cell line is measured as a screen for anti-cancer activity. Cells are grown in 96 well plates and exposed to the test compound for 48 hours. Compounds are tested at a single concentration, which is 10^-5 M for most compounds. The reported endpoint is percent growth (GI% or GIPRCNT), where numbers from 0 - 100% represent growth inhibition, and numbers from -100% - 0 represent cell death. For example, a value of 40 represents 60% growth inhibition. A value of 0 means no net growth occurred over the course of the experiment. A value of -40 indicates 40% of cells at the beginning of the experiment died by the end of the experiment. A value of -100 means all cells are dead at the end of the experiment.
NCI-60 Human Tumor Cell Lines Screen was performed using the standard one-dose NCI protocol, which is described in more detail at https://dtp.cancer.gov/discovery_development/nci-60/default.htm.
Compounds with GIPRCNT values below 10 were considered active. Activity score was based on GIPRCNT using the following formula: […]
Score is 0 for GIPRCNT values of 100 or above, 50 for GIPRCNT values of 0, and 100 for GIPRCNT values of -100.

| Compound | growth [%] |
| --- | --- |
| O=c1ccn2c(n1)OC1CC2OC1COC(c1ccccc1)(c1ccccc1)c1ccccc1 (stereo not given) | 112 |

Same assay, conditions: 10 µM unless noted

| Compound | growth |
| --- | --- |
| O=C(c1ccccc1)C1(Br)CCCCC1 | 98.6% |
| OCc1ccccc1F | 90.8% |
| O=C(NC(CSSCC(NC(=O)OCc1ccccc1)C(=O)O)C(=O)O)OCc1ccccc1 (stereo not given) | 93.5% and 88.9% |
| O=C(c1ccncc1)c1c(Cc2ccccc2)ccc2ccccc12 | 108% |
| COc1ccc([N+](=O)[O-])cc1OC | 98.9% and 113% |
| O=C(/C=C/C=C/c1ccc2c(c1)OCO2)N1CCCCC1 | 109% and 99.5% |
| C#CCOC(=O)C(N)CS (stereo not given) | 97.1% |
| CCc1ccccc1-n1[nH]c(C)c(C=N)c1=O | 109% |
| Nc1ccccc1SC1CC(=O)N(c2ccc(I)cc2)C1=O (stereo not given) | 88% |
| C(#CCN1CCOCC1)CCCN1CCOCC1 | 105% and 98% |
| COc1ccc(CCl)c(C)c1OC | 110% |
| CC1=CC(=O)C=CC1=Nc1ccc(N(C)C)cc1 | 93.5% and 41.1% |
| Nc1nc(N)c2cc(S(=O)(=O)c3ccccc3)ccc2n1 | 35.2% and 31.9% |
| C/C=C(/C(=O)NC(N)=O)C(C)C | 93.9% |
| N=c1sc2ccccc2n1CC(=O)O | 95.7% |
| CS(=O)(=O)c1nsc(N)n1 | 104% |
| CC(C)(C)OC(=O)c1ccc(NCc2cc(O)ccc2O)cc1 | 44.5% |
| COC(=O)c1nc(=S)[nH]c(C(=O)OC)c1C(=O)c1ccc(OC)cc1 | 108% |
| Oc1ccc(O)c(-c2ccccc2)c1 | 65.9% |

| Compound | growth |
| --- | --- |
| N#Cc1ccc(/C=C/C(=O)c2ccccc2)cc1 | 98.6% and 102% |
| COc1ccc(CCn2cnn3c(=O)c4ccccc4nc3c2=O)cc1OC | 94% and 106% |
| O=COCCCc1ccccc1 | 105% |
| COc1cc(NCCCCCCCNC(C)C)c2nccc(C)c2c1 | 82.8% and 68% |
| COc1ccc(COC=O)cc1 | 104% |
| CN(C)C(=S)N(C)C | 101% |
| C=CCN1C(=O)c2ccccc2C1=O | 99.9% |
| CCCCOC1NC(=O)NC(=O)C1(F)C(=O)OCC (stereo not given) | 71.4% and 71.3% |
| O=C(O)c1cccc(Br)c1 | 99.7% and 103% |
| Cc1ccc(N)cc1S(=O)(=O)O | 105% and 101% |
| O=C(O)/C=C/C=C/c1ccccc1 | 101% |
| CC(C)=NOC(C)C(=O)O (stereo not given) | 94.4% |
| CC(CN(C)C)CN1c2ccccc2Sc2ccccc21 (stereo not given) | 47.9% and 81.3% and 75.8% |
| CCN(CC)CCNC(=O)c1ccc(NCN2C(=O)NC(c3ccccc3)(c3ccccc3)C2=O)cc1 | 105% and 96.3% |
| CCC/C(=N/NC(N)=O)c1ccco1 | 97.6% |
| CNc1ccc(Cl)cc1S(=O)(=O)c1ccccc1[N+](=O)[O-] | 115% and 83.4% |
| OC(CC(c1ccccc1)c1cccc2ccccc12)(c1ccccc1)c1ccccc1 (stereo not given) | 72.1% and 77.2% |
| C/C=C/C(=O)OCCCCCCCCCCCC | 98.7% |
| O=C(Nc1ccccc1)OCC(CN1CCCCC1)OC(=O)Nc1ccccc1 (stereo not given) | 86.6% and 108% |

Same assay, conditions: 100 µM

| Compound | growth [%] |
| --- | --- |
| O=c1ccn2c(n1)OC1CC2OC1COC(c1ccccc1)(c1ccccc1)c1ccccc1 (stereo not given) | 46.1 |
